Results from PubChem BioAssay.
Records with an inconclusive call do not appear. Active and inactive are the calls of the source.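 Rule for the calls, unless noted: active = inhibition above 54%, about 3 SD of non-fluorescent compounds; inactive = the rest.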

Legend:
[1] = yeast TOR pathway RPL19A-GFP modulators, primary screen, cell-based, S. cerevisiae, multiplex flow cytometry (AID 1862; in the data active = percent of DMSO control GFP below about 86%;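 note: lower values mimic rapamycin by blocking the RPL19A rise seen in DMSO cells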); settings: S. cerevisiae RPL19A-GFP strain, flow cytometry fluorescence, 3 h; at 10 µM; stronger effect = lower value
[2] = modulators of CIT2-GFP expression in yeast, primary screen, S. cerevisiae, GFP fusion, multiplex flow cytometry (AID 1870;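 active = percent response above a set limit, the screen-wide mean plus 3 SD, cut at about 130% in these data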;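 note: barcoded CIT2-GFP strain pooled with four other GFP strains with rapamycin as positive control; median GFP fluorescence per well over plate mean of DMSO wells so 100% = DMSO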); settings: 3 h, at 10 µM, stronger effect = higher value
[3] = modulators of LAP4-GFP expression in yeast, primary screen, S. cerevisiae, multiplex flow cytometry (AID 1873;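 active = GFP signal, as percent of the solvent control, above the screen mean plus 3 SD, about 149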); settings: 3 h, at 10 µM, stronger effect = higher value
[4] = inhibitors of CD8+ T cell-vesicle binding, pilot screen, LFA-1/ICAM-1 modulator project, MLPCN validation set, flow cytometry (AID 2523;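 active = response below a set limit, under 55% cells CD8-positive and vesicle-bound, and CD8 cells' 90th-percentile brightness under 279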;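 for vesicle binding response: mean PE anti-B7-1 fluorescence of CD8+ cells relative to row control; 100% = QL9-loaded vesicles with DMSO vehicle in the same plate row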); settings: 2C mouse CD8+ T cells, at 7 µM, stronger effect = lower value; double positive events: measured here: CD8+/vesicle+ event percentage
[5] = biological target: Integrin beta-1 (Homo sapiens) + Integrin alpha-4 (Homo sapiens) (UniProt P13612+P05556); experiment: inhibition of HUTS-21 binding to VLA-4, pilot screen, VLA-4 allosteric modulator project, U937 cells, HUTS-21 mAb, flow cytometry, validation set (AID 2674;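 active = inhibition above 50%, about 3 SD of the validation set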;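 note: antibody binding induced by the VLA-4 ligand LDV present at three times its Kd; 0% = LDV ligand with antibody and no compound and 100% = antibody without LDV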); settings: HUTS-21 LIBS mAb binding, at 6.7 µM, stronger effect = higher value, binding induced by LDV ligand
Sequence of Integrin beta-1 (Homo sapiens) + Integrin alpha-4 (Homo sapiens) (P05556 whole entry, looked up): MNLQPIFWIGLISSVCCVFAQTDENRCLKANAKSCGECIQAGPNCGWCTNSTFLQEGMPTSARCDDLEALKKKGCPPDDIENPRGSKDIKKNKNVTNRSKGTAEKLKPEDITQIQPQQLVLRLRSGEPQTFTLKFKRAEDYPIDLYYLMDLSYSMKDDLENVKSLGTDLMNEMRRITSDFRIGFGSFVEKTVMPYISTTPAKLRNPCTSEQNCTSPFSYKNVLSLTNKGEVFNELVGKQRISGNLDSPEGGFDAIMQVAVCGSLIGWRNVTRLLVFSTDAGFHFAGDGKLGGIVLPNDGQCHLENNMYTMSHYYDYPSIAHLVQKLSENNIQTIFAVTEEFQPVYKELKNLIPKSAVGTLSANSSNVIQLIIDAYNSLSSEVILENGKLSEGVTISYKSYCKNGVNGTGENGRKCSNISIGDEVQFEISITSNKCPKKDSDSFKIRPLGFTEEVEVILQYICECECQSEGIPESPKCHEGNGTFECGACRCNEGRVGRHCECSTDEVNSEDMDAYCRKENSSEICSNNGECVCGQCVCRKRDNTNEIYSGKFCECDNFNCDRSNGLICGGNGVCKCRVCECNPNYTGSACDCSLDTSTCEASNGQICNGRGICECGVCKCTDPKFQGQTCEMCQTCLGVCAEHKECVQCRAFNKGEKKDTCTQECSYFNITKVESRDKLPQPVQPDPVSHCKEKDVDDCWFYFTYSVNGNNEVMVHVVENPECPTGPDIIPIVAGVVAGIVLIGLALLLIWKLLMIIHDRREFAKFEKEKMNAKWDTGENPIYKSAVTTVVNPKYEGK
Sequence of Integrin beta-1 (Homo sapiens) + Integrin alpha-4 (Homo sapiens) (P13612 whole entry, looked up): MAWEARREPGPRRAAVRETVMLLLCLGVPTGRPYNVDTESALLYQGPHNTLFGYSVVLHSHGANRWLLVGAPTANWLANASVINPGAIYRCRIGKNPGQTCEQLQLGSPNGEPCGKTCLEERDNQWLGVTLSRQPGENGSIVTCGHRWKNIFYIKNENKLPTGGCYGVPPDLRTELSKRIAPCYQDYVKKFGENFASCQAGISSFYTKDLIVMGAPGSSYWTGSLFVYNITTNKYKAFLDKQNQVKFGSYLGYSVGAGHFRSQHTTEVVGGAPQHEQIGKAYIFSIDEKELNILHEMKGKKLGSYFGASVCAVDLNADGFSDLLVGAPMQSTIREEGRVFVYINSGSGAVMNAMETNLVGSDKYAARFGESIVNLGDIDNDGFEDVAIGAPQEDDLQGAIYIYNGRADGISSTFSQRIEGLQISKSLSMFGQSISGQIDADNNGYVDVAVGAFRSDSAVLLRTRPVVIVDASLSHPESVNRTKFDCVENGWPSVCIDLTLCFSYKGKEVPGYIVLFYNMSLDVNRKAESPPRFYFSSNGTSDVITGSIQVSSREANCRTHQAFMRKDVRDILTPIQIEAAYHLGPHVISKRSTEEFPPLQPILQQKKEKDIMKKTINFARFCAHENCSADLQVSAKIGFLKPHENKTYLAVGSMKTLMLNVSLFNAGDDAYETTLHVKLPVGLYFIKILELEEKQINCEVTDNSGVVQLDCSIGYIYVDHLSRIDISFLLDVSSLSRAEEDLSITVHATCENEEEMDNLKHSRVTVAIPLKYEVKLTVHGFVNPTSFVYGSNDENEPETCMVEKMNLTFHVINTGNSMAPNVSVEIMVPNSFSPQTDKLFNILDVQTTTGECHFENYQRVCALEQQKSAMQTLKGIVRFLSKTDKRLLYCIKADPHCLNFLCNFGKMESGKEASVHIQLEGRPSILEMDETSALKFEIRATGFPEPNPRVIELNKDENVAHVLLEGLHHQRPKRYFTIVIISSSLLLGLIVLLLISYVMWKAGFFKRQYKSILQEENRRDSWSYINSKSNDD

[6] = superoxide lowering in aged yeast cells, pilot screen, validation compound set (AID 2706;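 active = superoxide response below 65% of plate, a cut near 3 SD across the whole screen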;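 note: yeast exposed to compound for one week at 30 degrees C before staining; 100% = mean of all compound wells on the same plate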); settings: S. cerevisiae aging, superoxide DHE fluorescence; at 10 µM, stronger effect = lower value
[7] = biological target: Beta-adrenergic receptor kinase 1 (Homo sapiens) (UniProt P25098); experiment: GRK2 binders displacing RNA aptamer, biochemical, validation, human GRK2, bead flow cytometry (AID 488806;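 active = aptamer binding inhibition above 30%, about 3 SD of noise from non-fluorescent compounds; inactive = inhibition at or below 30%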); settings: bead-bound GRK2, FAM-aptamer displacement, at 10 µM, stronger effect = higher value
Sequence of Beta-adrenergic receptor kinase 1 (Homo sapiens) (P25098 whole entry, looked up): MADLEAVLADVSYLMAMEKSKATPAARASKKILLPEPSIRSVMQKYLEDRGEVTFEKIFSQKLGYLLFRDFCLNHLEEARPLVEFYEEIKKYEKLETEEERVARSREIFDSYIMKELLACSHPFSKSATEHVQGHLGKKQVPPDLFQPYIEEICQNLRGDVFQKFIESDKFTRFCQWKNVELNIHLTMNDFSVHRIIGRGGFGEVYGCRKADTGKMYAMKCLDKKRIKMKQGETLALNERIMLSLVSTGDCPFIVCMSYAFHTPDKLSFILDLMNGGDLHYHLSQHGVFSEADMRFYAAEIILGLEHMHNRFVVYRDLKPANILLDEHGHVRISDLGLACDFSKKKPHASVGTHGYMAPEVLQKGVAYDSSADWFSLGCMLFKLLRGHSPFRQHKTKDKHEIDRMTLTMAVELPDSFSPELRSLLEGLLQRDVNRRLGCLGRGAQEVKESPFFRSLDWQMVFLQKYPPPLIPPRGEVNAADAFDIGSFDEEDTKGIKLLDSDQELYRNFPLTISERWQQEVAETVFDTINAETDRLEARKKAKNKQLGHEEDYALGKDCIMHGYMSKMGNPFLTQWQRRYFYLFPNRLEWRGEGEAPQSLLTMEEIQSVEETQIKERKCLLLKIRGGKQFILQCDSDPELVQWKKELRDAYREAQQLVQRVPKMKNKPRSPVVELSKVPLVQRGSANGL

[8] = biological target: Beta-2 adrenergic receptor (Homo sapiens) (UniProt P07550); experiment: beta2AR agonists driving receptor internalization, pilot screen, cell-based, FAP fluorogen, flow cytometry, validation set (AID 504459;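 active = percent response above 42, roughly 3 SD of non-fluorescent test compounds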;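 note: agonist-driven loss of surface beta2AR via internalization measured by FAP dye flow cytometry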); settings: Am2.2-beta2AR cells, FAP surface receptor flow cytometry; at 10 µM; stronger effect = higher value
Sequence of Beta-2 adrenergic receptor (Homo sapiens) (P07550 whole entry, looked up, the tested form may be a part): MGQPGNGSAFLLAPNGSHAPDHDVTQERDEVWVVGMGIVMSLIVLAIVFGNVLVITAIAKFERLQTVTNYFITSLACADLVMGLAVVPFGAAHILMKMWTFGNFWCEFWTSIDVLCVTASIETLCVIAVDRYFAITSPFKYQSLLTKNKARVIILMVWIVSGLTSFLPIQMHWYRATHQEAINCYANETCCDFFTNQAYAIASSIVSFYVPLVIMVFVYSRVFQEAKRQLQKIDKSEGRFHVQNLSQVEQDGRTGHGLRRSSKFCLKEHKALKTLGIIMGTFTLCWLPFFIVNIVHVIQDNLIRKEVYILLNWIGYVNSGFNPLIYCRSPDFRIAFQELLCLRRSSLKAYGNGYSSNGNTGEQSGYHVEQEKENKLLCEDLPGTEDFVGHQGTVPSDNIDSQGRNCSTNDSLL

[9] = biological target: AP-2 complex subunit beta (Homo sapiens) (UniProt P63010); experiment: inhibitors of arrestin peptide binding to AP2, pilot screen, biochemical, validation set, GST-AP2 beads, flow cytometry (AID 504541); settings: FITC arrestin peptide, at 10 µM, stronger effect = higher value, AP2 beta2 appendage fragment, R879A mutant;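 note: AP2 carries R879A mutation and is captured from E. coli lysate; bead-bound FITC arrestin peptide fluorescence measuring arrestin peptide binding to AP2; 0% = DMSO wells and 100% = excess unlabeled arrestin peptide control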
Sequence of AP-2 complex subunit beta (Homo sapiens) (P63010 whole entry, looked up, the tested form may be a part, one chain of several): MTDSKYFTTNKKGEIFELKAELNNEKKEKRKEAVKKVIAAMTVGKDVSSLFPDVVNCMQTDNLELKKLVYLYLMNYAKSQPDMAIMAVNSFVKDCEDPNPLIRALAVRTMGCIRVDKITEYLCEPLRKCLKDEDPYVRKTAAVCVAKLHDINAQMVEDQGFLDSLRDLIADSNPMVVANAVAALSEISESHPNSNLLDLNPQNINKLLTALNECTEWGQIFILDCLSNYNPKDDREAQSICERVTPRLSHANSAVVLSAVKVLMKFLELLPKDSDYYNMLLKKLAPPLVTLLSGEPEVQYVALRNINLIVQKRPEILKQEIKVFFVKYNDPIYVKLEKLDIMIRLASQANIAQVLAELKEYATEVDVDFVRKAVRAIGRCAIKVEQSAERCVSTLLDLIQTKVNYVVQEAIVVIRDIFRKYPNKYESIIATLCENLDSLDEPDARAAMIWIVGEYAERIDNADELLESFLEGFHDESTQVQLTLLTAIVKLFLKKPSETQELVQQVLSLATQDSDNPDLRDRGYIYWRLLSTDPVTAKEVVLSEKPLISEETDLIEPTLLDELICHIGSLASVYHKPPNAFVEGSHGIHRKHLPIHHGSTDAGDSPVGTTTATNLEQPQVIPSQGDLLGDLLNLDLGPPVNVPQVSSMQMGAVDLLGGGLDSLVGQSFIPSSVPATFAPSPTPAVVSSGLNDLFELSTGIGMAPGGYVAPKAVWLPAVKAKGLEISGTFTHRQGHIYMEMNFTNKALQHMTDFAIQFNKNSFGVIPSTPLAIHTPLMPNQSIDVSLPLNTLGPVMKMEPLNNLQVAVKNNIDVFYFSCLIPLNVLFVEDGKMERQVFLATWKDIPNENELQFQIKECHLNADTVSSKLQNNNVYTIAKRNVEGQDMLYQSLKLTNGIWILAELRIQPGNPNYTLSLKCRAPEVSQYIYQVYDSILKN

[10] = yeast V-ATPase proton transport modulators, S. cerevisiae, pHLuorin, HTS validation (AID 504600; in the data active = response above about 15%;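 note: plate controls were DMSO for no effect and reference compound for full effect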); settings: S. cerevisiae pHLuorin cytosolic pH, at 10 µM, stronger effect = higher value
[11] = system: anti-desmoglein-3 scFv antibody binding to human DSG3; experiment: inhibitors of anti-DSG3 scFv binding to DSG3, pilot screen, biochemical, validation compound set, bead-based, flow cytometry (AID 588368;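 active = binding below the plate cutoff, the plate median minus 3 SD, with a reading above zero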;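 note: signal is the median channel fluorescence of bead-bound GFP antibody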); settings: Protein G beads, DSG3-Fc, scFv-GFP binding, at 10 µM, stronger effect = lower value
[12] = inhibitors of fungal efflux pumps CDR1, CDR2, MDR1, pilot screen, validation compound set, multiplex, phenotypic (AID 588506;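 active = efflux inhibition above 0.42, the validation set average plus 4 SD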;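 note: Nile Red retained in cells so higher fluorescence means more efflux inhibition; 0 = negative control wells and 1 = enniatin B 25 µM full block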); settings: S. cerevisiae pump-expressing triplex, Nile Red efflux flow cytometry; at 10 µM; stronger effect = higher value; the pumps come from Candida albicans
[13] = biological target: ATP-binding cassette sub-family B member 6 (Homo sapiens) (UniProt Q9NP58); experiment: ABCB6 transporter inhibitors, pilot screen, K562-ABCB6 cells, flow cytometry, validation set (AID 588550;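 active = inhibition above the screen-wide mean plus 3 SD, about 51%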;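 note: 0% = DMSO wells and 100% = benzethonium chloride 70 µM positive control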); settings: K562-ABCB6 porphyrin accumulation, 1 h, at 10 µM, stronger effect = higher value
Sequence of ATP-binding cassette sub-family B member 6 (Homo sapiens) (Q9NP58 whole entry, looked up): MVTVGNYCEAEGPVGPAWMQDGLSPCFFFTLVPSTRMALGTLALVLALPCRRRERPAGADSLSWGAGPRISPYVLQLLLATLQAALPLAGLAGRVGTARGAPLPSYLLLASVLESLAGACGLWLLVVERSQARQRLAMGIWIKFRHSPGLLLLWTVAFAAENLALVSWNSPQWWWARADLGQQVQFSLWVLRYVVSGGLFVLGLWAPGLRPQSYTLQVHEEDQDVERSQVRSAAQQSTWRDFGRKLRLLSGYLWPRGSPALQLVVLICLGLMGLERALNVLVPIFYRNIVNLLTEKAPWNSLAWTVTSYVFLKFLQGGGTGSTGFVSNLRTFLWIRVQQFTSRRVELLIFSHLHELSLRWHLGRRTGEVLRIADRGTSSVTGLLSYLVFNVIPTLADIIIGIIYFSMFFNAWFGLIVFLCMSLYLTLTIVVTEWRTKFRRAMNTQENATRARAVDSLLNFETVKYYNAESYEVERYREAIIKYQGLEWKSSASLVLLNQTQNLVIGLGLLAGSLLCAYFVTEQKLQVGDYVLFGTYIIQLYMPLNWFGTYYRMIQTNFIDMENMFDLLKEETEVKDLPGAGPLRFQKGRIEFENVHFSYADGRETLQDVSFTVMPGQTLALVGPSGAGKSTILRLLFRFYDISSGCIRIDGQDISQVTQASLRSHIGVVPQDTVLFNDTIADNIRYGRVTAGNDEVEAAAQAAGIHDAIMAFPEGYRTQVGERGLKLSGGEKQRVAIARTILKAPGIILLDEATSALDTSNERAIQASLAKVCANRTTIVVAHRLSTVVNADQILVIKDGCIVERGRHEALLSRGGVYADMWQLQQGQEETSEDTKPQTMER

[14] = promoters of myeloid differentiation in arrested cells, primary screen, cell-based, GFP/MAC1 double positive, flow cytometry, validation set (AID 588685;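 active = differentiation response of at least 50%, scaled between solvent and reference control, from cells with both markers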;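 note: compound exposure lasts four days before antibody staining and flow analysis; 0% = DMSO wells and 100% = 5 µM fulvestrant positive control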); settings: ER-HoxA9 marrow cells, stronger effect = higher value, normalized: vehicle 0, fulvestrant 100
[15] = modulators of MEP2-GFP levels in yeast, primary screen, S. cerevisiae, multiplex flow cytometry (AID 1867;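 active = GFP response, as percent of the DMSO control, above the screen-wide mean plus 3 SD, about 139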;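 note: median GFP channel fluorescence of barcode-gated MEP2-GFP cells measured by flow cytometry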); settings: S. cerevisiae MEP2-GFP strain, 3 h, at 10 µM, stronger effect = higher value, 100% means same as DMSO wells

Row | Compound | percent of DMSO control GFP [1] | percent response of DMSO control [2] | GFP response vs DMSO [3] | double positive events [4] [%] | vesicle binding response [4] | inhibition [5] | superoxide response (% of plate) [6] | aptamer binding inhibition [7] | response [8] | inhibition [9] | response [10] | binding (% of control) [11] | efflux inhibition (fraction of control) [12] | inhibition [13] | differentiation response [14] | GFP response vs DMSO [15]
1 | Cc1cc(C)c2c(CCl)cc(=O)oc2c1 | 98.7% (inactive) | 107% (inactive) | 127% (inactive) | 60.3 | 174% (inactive) | 33.8% (inactive) | 93% (inactive) | -2% (inactive) | -0.73% (inactive) | 2.3% (inactive) | 63.9% (active) | 96.2% (inactive) | 0.08 (inactive) | 4% (inactive) | 4.86% (inactive) | –
2 | CCCCC[C@H](O)/C=C/[C@@H]1[C@@H](C/C=C\CCCC(=O)OC)[C@@H](O)C[C@H]1O | 97.4% (inactive) | 99.2% (inactive) | – | 59.2 | 157% (inactive) | -30.4% (inactive) | 171% (inactive) | 12% (inactive) | 4.64% (inactive) | -11.2% (inactive) | -0.57% (inactive) | 116% (inactive) | 0.05 (inactive) | 13% (inactive) | 2.46% (inactive) | 127% (inactive)
3 | CC12CCC(C(=O)N3CCCCC3)([C@H](Br)C1=O)C2(C)C (some centres not stated) | 90.6% (inactive) | 101% (inactive) | 78.7% (inactive) | 65.8 | 272% (inactive) | 8.4% (inactive) | 101% (inactive) | -1% (inactive) | -6.79% (inactive) | -4.61% (inactive) | 0.52% (inactive) | 98.5% (inactive) | -0.13 (inactive) | 11% (inactive) | -1.64% (inactive) | 119% (inactive)
4 | O=C(CCCCCCCC(=O)c1ccccc1)c1ccccc1 | 98.2% (inactive) | 98.6% (inactive) | 105% (inactive) | 62.1 | 189% (inactive) | -5.89% (inactive) | 95.3% (inactive) | 7% (inactive) | 9.71% (inactive) | -3.86% (inactive) | -4.73% (inactive) | 98.9% (inactive) | -0.13 (inactive) | 7% (inactive) | 5.6% (inactive) | –
5 | C[C@]12CC[C@@H]3c4ccc(OS(=O)(=O)O)cc4CC[C@H]3[C@@H]1CCC2=O | 90.6% (inactive) | 96.6% (inactive) | 79.2% (inactive) | 73.4 | 292% (inactive) | 5.49% (inactive) | 95.8% (inactive) | -3% (inactive) | 0.04% (inactive) | -3.24% (inactive) | 3.54% (inactive) | 104% (inactive) | -0.24 (inactive) | 11% (inactive) | 6.55% (inactive) | 120% (inactive)
6 | COCCc1ccc(OCC(O)CNC(C)C)cc1 (configuration not stated) | 103% (inactive) | 98.9% (inactive) | 87.4% (inactive) | 68.1 | 212% (inactive) | 7.85% (inactive) | – | -2% (inactive) | – | -6% (inactive) | 1.04% (inactive) | 105% (inactive) | 0.21 (inactive) | 7% (inactive) | 5.13% (inactive) | –
7 | CC1(C)C2CCC1(C)C(OCC[N+](C)(C)CC(=O)OC1CCCCC1)C2 (configuration not stated) | 88% (inactive) | 104% (inactive) | 78.1% (inactive) | 70 | 196% (inactive) | 12.3% (inactive) | 95.2% (inactive) | -4% (inactive) | -4.15% (inactive) | -2.94% (inactive) | 3.18% (inactive) | 109% (inactive) | -0.06 (inactive) | 6% (inactive) | -5.73% (inactive) | 104% (inactive)
8 | CC(=O)N1N=C(c2cccs2)CC1c1ccc(C)o1 (configuration not stated) | 92.8% (inactive) | 91.3% (inactive) | 78.7% (inactive) | 55.8 | 145% (inactive) | 11.3% (inactive) | 117% (inactive) | 0% (inactive) | -10.5% (inactive) | -6.28% (inactive) | -0.52% (inactive) | 96.7% (inactive) | 0.45 (active) | 9% (inactive) | -4.91% (inactive) | 131% (inactive)
9 | Cc1oc2ccc(OC(=O)c3cccs3)cc2c1C(=O)OC(C)C | 91.2% (inactive) | 92.5% (inactive) | 115% (inactive) | 64.6 | 205% (inactive) | -4.52% (inactive) | 96% (inactive) | 1% (inactive) | -19.3% (inactive) | -7.21% (inactive) | -4.85% (inactive) | 105% (inactive) | -0.09 (inactive) | 2% (inactive) | -4.99% (inactive) | –
10 | CNCCCN1c2ccccc2CCc2ccccc21 | 93.3% (inactive) | 92.6% (inactive) | 78.7% (inactive) | 71.5 | 231% (inactive) | 16.2% (inactive) | 81.9% (inactive) | -1% (inactive) | – | -10.5% (inactive) | 0.46% (inactive) | 109% (inactive) | -0.38 (inactive) | 9% (inactive) | 9.83% (inactive) | 111% (inactive)
11 | COc1ccc(CN(C)CCc2ccccn2)cc1OC | 104% (inactive) | 102% (inactive) | 74.3% (inactive) | 55.5 | 91.8% (inactive) | -15.4% (inactive) | 95.8% (inactive) | 3% (inactive) | 6.81% (inactive) | -9.53% (inactive) | 20.5% (active) | 98.7% (inactive) | -0.03 (inactive) | 2% (inactive) | -28% (inactive) | –
